# Unmarked numbers belong to inactive results. Results filed as inconclusive are left out. Where a call stands in place of a potency, no number is given. The source made the active and inactive calls. Unless noted, calls follow the shape of the full dose curve.
# Assays:
# [1] = Nuclear factor erythroid 2-related factor 2/antioxidant responsive element (Nrf2/ARE) small molecule agonists: qHTS cell viability counter screen in human keratinocytes (AID 1919968; active = well fitted curve in the direction sought with a large enough effect in the repeat runs; an effect the other way counts as inactive or inconclusive; also: nearly all actives have a fitted effect of over 55% in size; also: potency is read from the fitted curve at half-maximal effect)
# Method in brief: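 HaCaT ARE reporter line, 1,500 cells/well; 5 h settle, 37 C/5% CO2; cpd in DMSO pinned; 23 h exposure; CellTiter-Fluor, 1 h; fluorescence.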
# [2] = Nuclear factor erythroid 2-related factor 2/antioxidant responsive element (Nrf2/ARE) small molecule agonists: luciferase reporter gene qHTS assay in human keratinocytes (AID 1919969); also: nearly all actives have a fitted effect of over 35% in size; also: potency is read from the fitted curve at half-maximal effect
# [3] = molecular target: KiSS-1 receptor (Homo sapiens) (UniProt Q969F8); experiment: Human kisspeptin (KISS1R) small molecule agonists, calcium flux assay in KISS1R-HEK293 cells (AID 1920064; active = well fitted curve in the direction sought with a large enough effect in the repeat runs; an effect the other way counts as inactive or inconclusive)
# Method in brief: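 Stable human KISS1R HEK293 line; 18 h plating, 37 C/5% CO2; calcium dye 1 h 37 C; compound pin transfer; kinetic fluorescence Ex/Em 480/540, 3 min.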
# [4] = G protein-coupled receptor (GPCR) small molecule agonists, calcium flux assay: HEK293 wild type cell line counter screen (AID 1920065)
# Method in brief: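 Kinetic fluorescence at Ex/Em 480/540, recorded every second over 3 min, served as the read-out after compound addition. Each compound was tested at 15 concentrations in triplicate on cells pre-loaded with calcium dye for 1 h.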
# [5] = p53 small molecule agonists, cell-based qHTS assay with human liver microsomes (AID 1963577); also: potency is read from the fitted curve at half-maximal effect
# Method in brief: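 Compounds act here after metabolic activation: human liver microsomes and NADPH, both at 0.5 mg/mL final, were co-added to p53RE-bla cells. Incubation ran 16 h at 37 C, followed by LiveBLAzer detection.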
# [6] = p53 small molecule agonists, cell-based qHTS assay with rat liver microsomes (AID 1963578)
# Method in brief: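 Read-out is beta-lactamase reporter fluorescence (LiveBLAzer, 2 h, room temperature, dark) in p53RE-bla cells treated 16 h at 37 C with compound, rat liver microsomes and NADPH, both 0.5 mg/mL final.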
# [7] = p53 small molecule agonists, cell-based qHTS assay with human liver microsomes: qHTS cell viability counter screen (AID 1963579); also: nearly all actives have a fitted effect of over 45% in size
# Method in brief: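 Cells carrying the p53 response-element beta-lactamase reporter are treated for 16 h at 37 C with test compounds in the presence of human liver microsomes and NADPH (both 0.5 mg/mL final); ATP-based CellTiter-Glo luminescence then reports viability.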
# [8] = p53 small molecule agonists, cell-based qHTS assay with rat liver microsomes: qHTS cell viability counter screen (AID 1963580); also: nearly all actives have a fitted effect of over 45% in size; also: potency is read from the fitted curve at half-maximal effect
# Method in brief: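 p53RE-bla HCT-116 cells were exposed 16 h at 37 C to compounds with rat liver microsomes (0.5 mg/mL) and NADPH (0.5 mg/mL). Viability was measured in the same wells as ATP content by CellTiter-Glo luminescence.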
# [9] = p53 small molecule agonists, cell-based qHTS assay: qHTS cell viability counter screen (AID 1963581); also: nearly all actives have a fitted effect of over 45% in size
# Method in brief: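 HCT-116 p53RE-bla cells, 4,000/well, plated 5 h before compound pin transfer; 16 h at 37 C; bla substrate 2 h RT; then CellTiter-Glo, 30 min RT, luminescence.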
# [10] = p53 small molecule agonists, cell-based qHTS assay (AID 1963582; active = well fitted activation curve with a large enough effect in the signal ratio in the repeat runs, not every such curve was filed as active; the % refers to the signal ratio)
# Method in brief: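 Reporter line: p53RE-bla. Pre-incubation 5 h, 37 C, 5% CO2; compound (DMSO, pin tool) 16 h, 37 C; B/G FRET substrate 2 h RT; fluorescence intensity read.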
# [11] = cAMP Responsive Elements (CRE) small molecule agonists, cell-based qHTS assay (AID 1963590)
# Method in brief: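 HEK 293T CRE-bla, 2,000 cells/well, 18 h preincubation 37 C/5% CO2; cpds (DMSO) pinned, 3 h; LiveBLAzer B/G FRET substrate, 2 h RT.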
# [12] = cAMP Responsive Elements (CRE) small molecule antagonists, cell-based qHTS assay (AID 1963591; active = well fitted inhibition curve with a large enough effect in the signal ratio in the repeat runs, not every such curve was filed as active; the % refers to the signal ratio)
# Method in brief: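 Beta-lactamase reporter read by FRET substrate (LiveBLAzer B/G) after 2 h at room temperature. CRE-bla HEK293T cells had received compound plus 0.25 uM (final) NKH477 for 3 h at 37 °C.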
# [13] = molecular target: Beta-2 adrenergic receptor (Homo sapiens) (UniProt P07550); experiment: Adrenergic beta2 receptor (ADRB2) small molecule antagonists, cell-based qHTS assay (AID 1963592); also: nearly all actives have a fitted effect of over 50% in size; also: potency is read from the fitted curve at half-maximal effect
# Method in brief: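 Cells (CHO, stable ADRB2 overexpression) incubated 18-20hr at 37C; compounds added from DMSO; agonist mix (1nM isoproterenol, 100uM IBMX, 25uM Ro-20-1724) added; 0.5hr RT; d2-cAMP and anti-cAMP-cryptate added; 1hr RT; 665/615 nm read.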
# [14] = molecular target: Beta-2 adrenergic receptor (Homo sapiens) (UniProt P07550); experiment: Adrenergic beta2 receptor (ADRB2) small molecule agonists, cell-based qHTS assay (AID 1963593);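 also: CHO cells stably overexpressing human ADRB2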
# Method in brief: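 CHO cells stably over-expressing ADRB2 were plated overnight at 37C, then dosed with compounds plus a stimulation mix containing 100uM IBMX and 25uM Ro-20-1724 for 0.5hr at room temperature. cAMP was measured by HTRF competition, 1hr.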
# [15] = molecular target: D(2) dopamine receptor (Homo sapiens) (UniProt P14416); experiment: Dopamine D2 receptor (DRD2) small molecule agonists, cell-based qHTS assay (AID 1963594); also: nearly all actives have a fitted effect of over 35% in size
# Method in brief: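 HEK293 cells stably expressing human DRD2, pre-treated with PDE inhibitor Ro20-1724 (0.1 mM final) and compound 10 min at room temperature, then stimulated with NKH477 (200nM […]) for 30 min. cAMP read by HTRF (665/620 nm).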
# [16] = molecular target: D(2) dopamine receptor (Homo sapiens) (UniProt P14416); experiment: Dopamine D2 receptor (DRD2) small molecule antagonists, cell-based qHTS assay (AID 1963595; active = well fitted inhibition curve with a large enough effect in the signal ratio in the repeat runs, with a control signal flat; the % refers to the signal ratio; also: potency is read from the fitted curve at half-maximal effect)
# Method in brief: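 Readout: HTRF cAMP, cAMP-d2 competing with cellular cAMP for anti-cAMP cryptate, read after 1 h. Cells: DRD2-HEK293. Conditions: 0.1 mM Ro20-1724, 12 nM quinpirole, 200 nM NKH477, 30 min RT.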
# [17] = molecular target: Muscarinic acetylcholine receptor M1 (Homo sapiens) (UniProt P11229); experiment: Cholinergic receptor muscarinic 1 (CHRM1) small molecule antagonists, cell-based qHTS assay (AID 1963588); also: nearly all actives have a fitted effect of over 40% in size; also: potency is read from the fitted curve at half-maximal effect
# Method in brief: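 CHRM1-CHO calcium-flux assay, antagonist mode. Cells were seeded 18 h, dye-loaded 1 h at 37 C and given compound for 5 min at RT, then acetylcholine was added at 50nM. FDSS fluorescence was read 3 min; 15 concentrations, three runs.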
# [18] = molecular target: 5-hydroxytryptamine receptor 2A (Homo sapiens) (UniProt P28223); experiment: 5-hydroxytryptamine receptor 2A (HTR2A) small molecule agonists, cell-based qHTS assay (AID 1963587); also: nearly all actives have a fitted effect of over 30% in size; also: potency is read from the fitted curve at half-maximal effect
# Method in brief: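 CHO cells stably expressing human HTR2A, plated 18 h, loaded with calcium dye 1 h at 37 C. Agonist mode: compounds added and intracellular calcium fluorescence recorded kinetically for 2 min at 1 sec intervals.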
# [19] = molecular target: Muscarinic acetylcholine receptor M1 (Homo sapiens) (UniProt P11229); experiment: Cholinergic receptor muscarinic 1 (CHRM1) small molecule agonists, cell-based qHTS assay (AID 1963589); also: nearly all actives have a fitted effect of over 35% in size
# Method in brief: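 Human M1 in stable CHO line; 18 h plating, 1 h dye load 37 C; cpd added (agonist mode); Ca2+ fluorescence kinetic read, 1 s intervals; 15 conc, 3 runs.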
# Chain of Muscarinic acetylcholine receptor M1 (Homo sapiens) (P11229 whole entry, looked up): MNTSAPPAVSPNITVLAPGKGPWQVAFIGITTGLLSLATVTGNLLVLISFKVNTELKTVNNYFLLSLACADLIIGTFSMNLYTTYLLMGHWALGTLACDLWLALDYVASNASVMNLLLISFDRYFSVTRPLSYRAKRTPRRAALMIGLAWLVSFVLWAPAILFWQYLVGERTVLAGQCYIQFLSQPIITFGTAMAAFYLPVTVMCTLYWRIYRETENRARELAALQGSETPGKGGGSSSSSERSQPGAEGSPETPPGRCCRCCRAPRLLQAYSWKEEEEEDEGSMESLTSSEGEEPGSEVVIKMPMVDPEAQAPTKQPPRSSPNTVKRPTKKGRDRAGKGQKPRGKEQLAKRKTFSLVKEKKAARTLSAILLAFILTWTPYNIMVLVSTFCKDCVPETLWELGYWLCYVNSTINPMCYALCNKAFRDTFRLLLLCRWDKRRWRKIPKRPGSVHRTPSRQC
# Chain of 5-hydroxytryptamine receptor 2A (Homo sapiens) (P28223 whole entry, looked up): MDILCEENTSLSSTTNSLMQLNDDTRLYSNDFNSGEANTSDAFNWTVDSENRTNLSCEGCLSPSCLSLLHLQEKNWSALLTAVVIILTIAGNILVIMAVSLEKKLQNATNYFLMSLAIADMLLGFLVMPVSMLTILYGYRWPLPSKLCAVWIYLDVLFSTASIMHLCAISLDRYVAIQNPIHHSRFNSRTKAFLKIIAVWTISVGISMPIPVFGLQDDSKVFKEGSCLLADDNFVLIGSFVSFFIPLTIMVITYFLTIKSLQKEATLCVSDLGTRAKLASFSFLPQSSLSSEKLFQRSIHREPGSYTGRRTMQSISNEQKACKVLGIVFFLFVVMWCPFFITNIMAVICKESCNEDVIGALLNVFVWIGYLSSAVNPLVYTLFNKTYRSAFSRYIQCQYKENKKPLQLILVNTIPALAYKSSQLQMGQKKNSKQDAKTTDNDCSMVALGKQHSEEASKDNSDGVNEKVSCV
# Chain of Beta-2 adrenergic receptor (Homo sapiens) (P07550 whole entry, looked up): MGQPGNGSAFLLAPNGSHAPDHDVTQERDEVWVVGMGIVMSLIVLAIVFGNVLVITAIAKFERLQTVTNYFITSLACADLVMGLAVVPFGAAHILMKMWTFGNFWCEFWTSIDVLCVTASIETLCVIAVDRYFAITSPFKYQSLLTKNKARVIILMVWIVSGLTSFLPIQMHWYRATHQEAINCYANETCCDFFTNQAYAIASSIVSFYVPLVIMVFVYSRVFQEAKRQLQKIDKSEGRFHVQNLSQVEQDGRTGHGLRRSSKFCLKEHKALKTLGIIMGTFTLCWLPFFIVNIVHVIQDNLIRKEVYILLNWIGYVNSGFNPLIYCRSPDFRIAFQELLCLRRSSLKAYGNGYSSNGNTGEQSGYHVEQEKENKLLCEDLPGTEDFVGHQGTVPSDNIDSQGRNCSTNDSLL
# Chain of KiSS-1 receptor (Homo sapiens) (Q969F8 whole entry, looked up): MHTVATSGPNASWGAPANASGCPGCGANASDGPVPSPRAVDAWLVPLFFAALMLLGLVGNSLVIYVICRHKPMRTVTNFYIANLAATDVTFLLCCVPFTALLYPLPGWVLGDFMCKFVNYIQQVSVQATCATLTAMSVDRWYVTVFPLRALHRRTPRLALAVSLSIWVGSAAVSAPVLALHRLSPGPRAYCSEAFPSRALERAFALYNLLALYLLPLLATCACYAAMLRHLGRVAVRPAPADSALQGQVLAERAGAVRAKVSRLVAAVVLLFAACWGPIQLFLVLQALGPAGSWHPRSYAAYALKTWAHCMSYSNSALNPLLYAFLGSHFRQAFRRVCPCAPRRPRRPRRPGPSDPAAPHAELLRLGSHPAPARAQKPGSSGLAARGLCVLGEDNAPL
# Chain of D(2) dopamine receptor (Homo sapiens) (P14416 whole entry, looked up): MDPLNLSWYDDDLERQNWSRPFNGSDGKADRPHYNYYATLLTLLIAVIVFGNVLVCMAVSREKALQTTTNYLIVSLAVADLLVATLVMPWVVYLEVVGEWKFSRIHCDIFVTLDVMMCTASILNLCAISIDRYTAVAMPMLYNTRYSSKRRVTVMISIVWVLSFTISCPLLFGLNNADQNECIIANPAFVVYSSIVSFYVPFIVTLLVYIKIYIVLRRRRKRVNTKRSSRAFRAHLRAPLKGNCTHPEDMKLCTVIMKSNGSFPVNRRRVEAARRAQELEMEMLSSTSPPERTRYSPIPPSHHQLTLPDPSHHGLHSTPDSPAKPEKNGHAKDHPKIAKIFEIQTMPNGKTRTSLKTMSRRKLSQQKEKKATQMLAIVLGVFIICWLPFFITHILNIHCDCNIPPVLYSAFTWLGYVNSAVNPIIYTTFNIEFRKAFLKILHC
smiles,measurement,setting,value
COc1ccc(CN2CCNCC2)c(OC)c1OC,Potency,[1],inactive
same,Potency,[2],inactive
same,Potency,[3],inactive
same,Potency,[4],inactive
same,Potency,[5],inactive
same,Potency,[6],inactive
same,Potency,[7],inactive
same,Potency,[8],inactive
same,Potency,[9],inactive
same,Potency,[10],inactive
same,Potency,[11],inactive
same,Potency,[12],inactive
same,Potency,[13],inactive
same,Potency,[14],inactive
same,Potency,[15],inactive
same,Potency,[16],inactive
CCC[CH2][Sn]([CH2]CCC)([CH2]CCC)[O][Sn]([CH2]CCC)([CH2]CCC)[CH2]CCC,Potency,[1],533 nM (active)
same,Potency,[2],533 nM (active)
same,activation,[3],9.21% [at 6.97 µM]
same,activation,[4],2.41% [at 5.23 µM]
same,activation,[5],-15.1% [at 5.99 µM]
same,activation,[6],-3.45% [at 5.99 µM]
same,Potency,[8],1000 nM (active)
same,"activity, negative = inhibition",[17],0.927% [at 5.58 µM]
same,Potency,[13],1680 nM (active)
same,activation,[15],2.93% [at 8.39 µM]
same,Potency,[16],2120 nM (active)
CC(C)(C)NCC(O)c1cc(Cl)c(N)c(Cl)c1 (stereo unspecified),Potency,[1],inactive
same,Potency,[2],inactive
same,Potency,[3],inactive
same,Potency,[4],inactive
same,Potency,[5],inactive
same,Potency,[6],inactive
same,Potency,[7],inactive
same,Potency,[8],inactive
same,Potency,[9],inactive
same,Potency,[10],inactive
same,Potency,[12],inactive
same,Potency,[15],inactive
same,Potency,[16],2.1 nM (active)
CCN1CCCC1CNC(=O)C(O)(c1ccccc1)c1ccccc1 (stereo unspecified),Potency,[1],inactive
same,Potency,[2],inactive
same,Potency,[3],inactive
same,Potency,[4],inactive
same,Potency,[5],inactive
same,Potency,[6],inactive
same,Potency,[8],inactive
same,Potency,[9],inactive
same,Potency,[10],inactive
same,Potency,[18],2680 nM (active)
same,Potency,[17],91.8 nM (active)
same,Potency,[19],inactive
same,Potency,[11],inactive
same,Potency,[12],inactive
same,Potency,[13],inactive
same,Potency,[15],inactive
same,Potency,[16],inactive
C[N+]1(CCF)[C@@H]2CC[C@H]1CC(OC(=O)C(O)(c1ccccc1)c1ccccc1)C2 (stereo partly specified),Potency,[1],inactive
same,Potency,[2],inactive
same,Potency,[3],inactive
same,Potency,[4],inactive
same,Potency,[5],inactive
same,Potency,[6],inactive
same,Potency,[7],inactive
same,Potency,[8],inactive
same,Potency,[9],inactive
same,Potency,[10],inactive
same,Potency,[18],inactive
same,Potency,[19],inactive
same,Potency,[11],inactive
same,Potency,[13],inactive
same,Potency,[15],inactive
same,Potency,[16],inactive
COP(=S)(OC)Oc1c(Cl)cc(C)cc1Cl,Potency,[1],inactive
same,Potency,[2],inactive
same,Potency,[3],inactive
same,Potency,[4],inactive
same,Potency,[5],9130 nM (active)
same,Potency,[7],inactive
same,Potency,[8],inactive
same,Potency,[9],inactive
same,Potency,[10],inactive
same,Potency,[18],inactive
same,Potency,[17],inactive
same,Potency,[19],inactive
same,Potency,[11],inactive
same,Potency,[12],inactive
same,Potency,[13],inactive
same,Potency,[14],inactive
same,Potency,[15],inactive
same,Potency,[16],inactive
CCCCCCCCCCCCCCCCCCn1cc[n+](C)c1,Potency,[1],19200 nM (active)
same,Potency,[2],inactive
same,Potency,[3],inactive
same,Potency,[4],inactive
same,Potency,[5],inactive
same,Potency,[6],inactive
same,Potency,[7],inactive
same,Potency,[8],inactive
same,Potency,[9],inactive
same,Potency,[18],inactive
same,Potency,[19],inactive
same,Potency,[13],inactive
same,Potency,[14],inactive
same,Potency,[15],inactive
same,Potency,[16],inactive
